Assay results taken from PubChem BioAssay (NCATS).
Inconclusive results are not listed. Entries that show only a call come without a potency. Unmarked numbers belong to inactive results. The source made the active and inactive calls. The call rests on the fitted dose curve; in most records, active means well fitted curve in the direction sought with a large enough effect; inconclusive means small, poorly fitted or top-dose-only effect, or another doubt; inactive means no such curve, though single readings can be large; an effect the other way counts as inactive or inconclusive.

Assays:
[1] = target: Rap guanine nucleotide exchange factor 3 (Homo sapiens) (UniProt O95398); experiment: Confirmatory qHTS for antagonist of cAMP-regulated guanine nucleotide exchange factor 3 (EPAC1) (AID 1645880); conditions: EPAC1 Rap1B-BODIPY-GDP exchange, fluorescence; activity, negative = inhibition: at 115 µM (top of the series); further: nearly all actives have a fitted effect of over 55% in size; further: potency means the concentration at half of the fitted maximal effect
Method in brief: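 Released BODIPY-GDP fluoresces less than Rap1-bound BODIPY-GDP; the signal is followed at 480/540 nm at 5-min intervals over 30 min, after 5 min at room temperature. Reactions contain 100 nM EPAC1, 250 nM RAP1B-BODIPY-GDP and 50 uM GDP; results are normalized to ATA and DMSO.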

[2] = target: Rap guanine nucleotide exchange factor 3 (Homo sapiens) (UniProt O95398); experiment: Confirmatory qHTS for agonist of cAMP-regulated guanine nucleotide exchange factor 3 (EPAC1) (AID 1645881);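 further: EPAC1 catalysed release of BODIPY-GDP from Rap1B seen as fluorescence loss; nearly all actives have a fitted effect of over 75% in size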
[3] = target: Rap guanine nucleotide exchange factor 4 (Homo sapiens) (UniProt Q8WZA2); experiment: Confirmatory qHTS for antagonist of cAMP-regulated guanine nucleotide exchange factor 4 (EPAC2) (AID 1645885); further: nearly all actives have a fitted effect of over 25% in size; further: potency means the concentration at half of the fitted maximal effect
[4] = target: Rap guanine nucleotide exchange factor 3 (Homo sapiens) (UniProt O95398); experiment: Counterscreen qHTS for antagonist of cAMP-regulated guanine nucleotide exchange factor 3 (EPAC1) (AID 1645888)
Method in brief: (§1)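 Measured: fluorescence of BODIPY-GDP bound to Rap1B, which falls as exchange proceeds. Conditions include 50 uM competing GDP, 5 and 30 min reads, and a later cAMP challenge for antagonist detection.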

[5] = target: Rap guanine nucleotide exchange factor 3 (Homo sapiens) (UniProt O95398); experiment: Counterscreen qHTS for agonist of cAMP-regulated guanine nucleotide exchange factor 3 (EPAC1) (AID 1645889); further: nearly all actives have a fitted effect of over 40% in size; further: potency means the concentration at half of the fitted maximal effect
Method in brief: as §1

Rap guanine nucleotide exchange factor 3 (Homo sapiens), sequence (O95398 whole entry, looked up): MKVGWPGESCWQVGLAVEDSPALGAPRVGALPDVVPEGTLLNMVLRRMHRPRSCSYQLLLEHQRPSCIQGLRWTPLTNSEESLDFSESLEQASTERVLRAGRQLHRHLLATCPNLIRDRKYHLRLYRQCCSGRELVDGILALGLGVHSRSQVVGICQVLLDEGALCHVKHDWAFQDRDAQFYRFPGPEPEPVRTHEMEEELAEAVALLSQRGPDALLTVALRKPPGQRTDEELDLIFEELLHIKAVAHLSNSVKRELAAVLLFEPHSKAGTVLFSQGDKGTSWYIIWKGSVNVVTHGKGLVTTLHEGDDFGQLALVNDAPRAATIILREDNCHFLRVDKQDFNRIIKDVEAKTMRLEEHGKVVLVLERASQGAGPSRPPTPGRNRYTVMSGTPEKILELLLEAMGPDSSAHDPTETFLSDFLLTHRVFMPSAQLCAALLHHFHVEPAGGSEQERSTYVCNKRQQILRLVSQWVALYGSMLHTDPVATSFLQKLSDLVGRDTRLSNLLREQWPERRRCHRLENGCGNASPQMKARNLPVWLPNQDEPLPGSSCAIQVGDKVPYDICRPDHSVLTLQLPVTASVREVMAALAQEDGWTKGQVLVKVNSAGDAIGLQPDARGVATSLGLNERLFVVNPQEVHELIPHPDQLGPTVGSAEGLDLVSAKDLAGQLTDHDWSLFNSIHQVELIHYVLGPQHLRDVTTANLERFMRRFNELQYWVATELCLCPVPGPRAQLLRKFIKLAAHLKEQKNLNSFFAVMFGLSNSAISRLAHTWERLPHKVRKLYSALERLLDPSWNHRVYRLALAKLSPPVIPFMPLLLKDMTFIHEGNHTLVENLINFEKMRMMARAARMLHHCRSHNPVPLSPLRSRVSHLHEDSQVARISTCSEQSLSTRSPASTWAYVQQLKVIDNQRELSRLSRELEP
Rap guanine nucleotide exchange factor 4 (Homo sapiens), sequence (Q8WZA2 whole entry, looked up): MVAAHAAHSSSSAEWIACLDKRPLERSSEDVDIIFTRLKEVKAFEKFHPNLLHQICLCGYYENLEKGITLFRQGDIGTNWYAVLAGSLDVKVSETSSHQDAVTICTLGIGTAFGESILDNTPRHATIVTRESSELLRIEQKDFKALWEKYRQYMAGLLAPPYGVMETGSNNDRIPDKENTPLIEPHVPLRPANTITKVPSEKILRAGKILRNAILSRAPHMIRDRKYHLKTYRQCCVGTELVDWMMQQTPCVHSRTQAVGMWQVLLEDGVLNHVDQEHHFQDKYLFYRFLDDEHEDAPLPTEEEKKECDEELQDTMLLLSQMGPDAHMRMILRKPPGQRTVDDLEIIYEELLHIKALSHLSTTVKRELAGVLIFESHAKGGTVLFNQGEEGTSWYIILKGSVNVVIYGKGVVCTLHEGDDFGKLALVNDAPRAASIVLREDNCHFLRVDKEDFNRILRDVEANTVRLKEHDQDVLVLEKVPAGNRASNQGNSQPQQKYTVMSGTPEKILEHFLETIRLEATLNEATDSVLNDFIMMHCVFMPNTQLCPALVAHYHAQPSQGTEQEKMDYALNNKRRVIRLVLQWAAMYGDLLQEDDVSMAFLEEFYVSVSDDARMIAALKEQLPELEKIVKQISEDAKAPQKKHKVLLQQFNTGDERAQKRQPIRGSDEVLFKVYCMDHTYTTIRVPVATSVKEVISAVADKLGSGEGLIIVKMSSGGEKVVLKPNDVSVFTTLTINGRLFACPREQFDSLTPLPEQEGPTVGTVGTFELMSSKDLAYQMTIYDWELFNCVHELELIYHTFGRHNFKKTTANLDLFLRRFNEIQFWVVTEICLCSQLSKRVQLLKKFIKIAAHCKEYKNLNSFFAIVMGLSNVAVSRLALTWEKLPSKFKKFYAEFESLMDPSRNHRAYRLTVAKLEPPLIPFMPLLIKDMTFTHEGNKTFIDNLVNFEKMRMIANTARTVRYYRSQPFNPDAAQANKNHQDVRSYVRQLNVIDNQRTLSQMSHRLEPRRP

| SMILES | Potency [1] | Potency [2] | Potency [3] | Potency [4] | Potency [5] | activity change, negative = inhibition [4] | activation [5] | outcome [3] |
| --- | --- | --- | --- | --- | --- | --- | --- | --- |
| O=C1COc2ccc(C(=O)COC(=O)c3ccc4ccccc4n3)cc2N1 | 75.7 µM (active) | inactive | inactive | inactive | inactive |  |  |  |
| Cc1cccc(NC(=O)CC2C(=O)OCCN2Cc2ccccc2)c1 (stereo unspecified) | inactive | inactive | inactive | inactive | inactive |  |  |  |
| COc1ccc(N2CCN(CC(O)COc3ccc(C(C)C)c(C)c3)CC2)cc1 (stereo unspecified) | inactive | inactive | inactive | inactive | inactive |  |  |  |
| Nc1nc2ccccc2n1S(=O)(=O)c1ccc([N+](=O)[O-])cc1 | inactive | inactive | inactive | inactive | inactive |  |  |  |
| COC(=O)c1cc2sccc2n1Cc1ccccc1 | inactive | inactive | inactive | inactive | 44.7 µM (active) |  |  |  |
| COc1cc([N+](=O)[O-])ccc1-c1ccc(/C=C2\C(=O)ON=C2c2ccccc2)o1 | 19 µM (active) | inactive | inactive | inactive | inactive |  |  |  |
| COc1ccc(Cn2c(=O)cc(C)[nH]c2=S)cc1 | inactive | inactive | inactive |  |  | -27% [at 30.8 µM] | -6.93% [at 30.8 µM] |  |
| COc1ccc(C(=O)Nc2ccc(NC(=O)c3cccs3)cc2)cc1OC | inactive | inactive | inactive | inactive | inactive |  |  |  |
| CCOc1ccc(-c2cccc(NC(=O)c3ccco3)c2)nn1 | inactive | inactive | 84.9 µM (active) | inactive | inactive |  |  |  |
| O=C(C(=Cc1ccccc1)c1ccccc1)c1ccccc1 | inactive | inactive | inactive | inactive | inactive |  |  |  |
| Nc1ccc2c(O)cc(S(=O)(=O)O)cc2c1 | 4.26 µM (active) | inactive | inactive | inactive | inactive |  |  |  |
| CC(=O)C1=CCC(c2cccc(Cl)c2)N(S(=O)(=O)c2ccc(C)cc2)C1 (stereo unspecified) | inactive | inactive | inactive | inactive | inactive |  |  |  |
| CCC(C)Cn1c(COc2ccc(OC)cc2)nc2ccccc21 (stereo unspecified) | inactive | inactive | inactive | inactive | inactive |  |  |  |
| CC(=O)N1CCN(C(=O)c2[nH]c(C(F)(F)F)nc2-c2ccccc2)CC1 | inactive | inactive | inactive | inactive | inactive |  |  |  |
| O=C1C=C(c2ccccc2Oc2ccccc2)C[C@@H](c2ccc3c(c2)OCO3)C1 | inactive | inactive | inactive | inactive | inactive |  |  |  |
| C=CCN1C(=O)/C(=C/C=C2/N(CC)c3ccc(S(=O)(=O)N(C)C)cc3N2CC)SC1=S | inactive | inactive | inactive |  |  | -11.8% [at 30.8 µM] | 14.5% [at 30.8 µM] |  |
| CC(=O)Nc1ccc(/C(C)=N/NC(=O)c2ccc(COc3ccccc3Cl)o2)cc1 | inactive | inactive | inactive |  |  | 0.248% [at 30.8 µM] | 15.7% [at 30.8 µM] |  |
| CCOc1ccccc1NC(=O)N1CCC(N2CCN(Cc3ccccc3)C(=O)C2=O)CC1 | inactive | inactive |  | inactive | inactive |  |  | inactive [at 12.7 µM] |
| COc1cc(CN2C(=O)C(C)ON=C2c2ccccc2F)cc(OC)c1 (stereo unspecified) | inactive | inactive | inactive | inactive | inactive |  |  |  |
| CCN(CC)CC#CCOC(c1ccccc1)c1ccccc1 | inactive | inactive | 37.9 µM (active) | inactive | inactive |  |  |  |
| O=c1onc(-c2ccccc2)n1-c1cc(Cl)cc(Cl)c1 | inactive | inactive | inactive | inactive | inactive |  |  |  |
| Cc1cc(C)c(S(=O)(=O)N(C)c2ccccc2)c(C)c1 | inactive | inactive | 23.9 µM (active) | inactive | inactive |  |  |  |
| Oc1[nH]c2ccccc2c1N=Nc1ccccc1F | inactive | inactive | inactive | inactive | 11.2 µM (active) |  |  |  |
| CCOc1ccc(NC2c3ccccc3C(=O)N2Cc2ccco2)cc1 (stereo unspecified) | inactive | inactive | inactive | inactive | inactive |  |  |  |
| Cc1ccc(C)c(Oc2nnnn2-c2ccccc2)c1 | inactive | inactive | inactive | inactive | inactive |  |  |  |
| O=C(COc1ccc(Br)cc1Cl)c1ccc[nH]1 | inactive | inactive |  | inactive |  |  |  |  |
| COC(=O)c1cn(C(=O)c2ccc(OC)c(OC)c2)c2ccccc12 | inactive | inactive |  |  |  | -11% [at 30.8 µM] |  |  |
